Compound activity from PubChem.
HTT ATP protect – Huntington cell model cytoprotection by ATP luminescence | Potency, µM (doses to about 56.4 µM), for the others: cytoprotection (ATP increase), usual class: activators | PC12 HTT-Q103 induced, cytoprotection, ATP luminescence, 40 h | 230,000 compounds, 0.14% hits | AID 1471; note: potency is the fitted concentration of half-maximal effect; % of control where 0% means no effect; nearly all actives have a fitted effect of over 45% in size
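Quantitative HTS on tebufenozide-induced (100 nM) PC12 cells expressing HTTQ103 exon 1–GFP; compounds tested as a concentration series; survival measured via cellular ATP.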
HTT aggregate – reduces HttQ103-GFP aggregates in PC12 cells; PC12 HttQ103-GFP aggregates, Acumen cytometry, 40 h; Potency, µM (top dose mostly 46.1 µM), without a hit: at the top dose activity change, negative = inhibition, most hits filed as inhibitors; 220,000 compounds, 1.1% hits; note: potency is the fitted concentration of half-maximal effect; % is set by controls: 0 for no effect and ±100 for the full control effect; nearly all actives have a fitted effect of over 60% in size
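Steps: seed 1500 PC12 HTTQ103-GFP cells/well; add tebufenozide, 100 nM final; add compound titration; add ATPLite reagent; quantify GFP aggregates by laser scanning cytometry.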
IMPase cell inh – membrane-permeable compound that blocks inositol monophosphatase; P97697; CHO-M1 cells, IP1 accumulation, HTRF TR-FRET ratio; inhibition (IP1 accumulation), % at 46.1 µM; 120,000 tested, under 10 active; AID 901; active = well fitted curve in the direction sought with a large enough effect in the signal ratio, not every such curve was filed as active; inconclusive = small, poorly fitted or top-dose-only effect, or a change in a side signal; inactive = no such curve, though single readings can be large or run the other way; the % refers to the signal ratio;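 note: cells stimulated with carbachol in lithium chloride buffer; plate controls were DMSO basal wells for no effect and reference inhibitor wells for full effect; higher means more IMPase inhibition seen as more IP1 and lower FRET ratio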
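Seeded CHO-M1 cells were dosed with compound at up to 46 uM, stimulated with carbachol for 30 min, then lysed in IP-One detection reagents. Higher IP1 lowers the TR-FRET signal.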
NPSR antagonist – neuropeptide S receptor (human) antagonism, cAMP; Q6W5P4; CHO-NPSR cells, cAMP TR-FRET, antagonist mode; Potency, µM (top dose mostly 38.3 µM), without a hit: at the top dose activity change, negative = inhibition, hits mostly inhibitors; 220,000 compounds, 1% hits; note: potency is the fitted concentration of half-maximal effect; % is set by controls: 0 for no effect and ±100 for the full control effect; nearly all actives have a fitted effect of over 50% in size
Target sequence (Q6W5P4 whole entry, looked up): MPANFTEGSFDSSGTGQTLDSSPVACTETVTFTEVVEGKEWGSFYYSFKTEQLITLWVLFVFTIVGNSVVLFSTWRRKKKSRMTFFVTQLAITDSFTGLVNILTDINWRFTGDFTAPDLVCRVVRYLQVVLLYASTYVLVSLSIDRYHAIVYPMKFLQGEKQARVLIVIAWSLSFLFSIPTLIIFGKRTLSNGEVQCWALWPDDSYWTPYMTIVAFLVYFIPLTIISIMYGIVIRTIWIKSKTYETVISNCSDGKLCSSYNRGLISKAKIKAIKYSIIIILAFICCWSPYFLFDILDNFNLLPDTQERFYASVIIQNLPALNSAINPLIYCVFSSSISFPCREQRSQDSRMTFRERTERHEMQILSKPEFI
PNC assembly inh – perinucleolar compartment assembly inhibition; PC3M PTB-GFP, PNC prevalence imaging, 16 h; active compounds read low; activity change (PNC), negative = inhibition, % at 10 µM; 140,000 compounds, 3.1% hits;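 active = readout at or below -70, meaning at least 70% loss of cells showing the perinucleolar compartment, a nuclear body marking cancer cells; inconclusive = readout between -30 and a set limit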;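 note: plate controls were DMSO wells for no effect and camptothecin positive control wells for full effect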
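Read-out is percentage of cells bearing a perinucleolar compartment, from automated 20x imaging of fixed, Hoechst-stained PC3M PTB-GFP cells. Cells were seeded 4 h, then exposed 16 h to compound (23 nl of library stock) in duplicate plates.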
IMPase Li cell – membrane-permeable IMPase blocker, potentiated with lithium; CHO-M1 cells, IP1 TR-FRET (IP-One), carbachol + lithium; Potency, µM (titrated, usually from 59.4 µM), without a hit: at the top dose activity, negative = IMPase inhibition, usual class: inhibitors; 210,000 compounds, 0.35% hits;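 note: IP1 builds up when IMPase is blocked and the TR-FRET signal falls; potency is the fitted concentration of half-maximal effect; plate controls were basal vehicle for no effect and high inhibitor control for full effect; nearly all actives have a fitted effect of over 50% in size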
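CHO-M1, 2000 cells/well, 16–30 h culture; cpd + low Li+, 30 min 37C; lysis with d2-IP1/Eu-anti-IP1 Ab, 10 min RT; TR-FRET 665/620 ratio and 620 channel; AC50 via Hill.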
An asterisk follows results filed as active; ? = inconclusive; / = no result given; [ ] = remark or other dose. This is a sample that favours compounds with a hit; in the whole collection about 3.4% have one here. Unless noted, calls come from the whole dose curve; as a rule, active = well fitted curve in the direction sought with a large enough effect; inconclusive = small, poorly fitted or top-dose-only effect, or another doubt; inactive = no such curve, though single readings can be large; an effect the other way counts as inactive or inconclusive.

SMILES	HTT ATP protect	HTT aggregate	IMPase cell inh	NPSR antagonist	PNC assembly inh	IMPase Li cell
CC(C)Cn1c(N)c(C(=O)COC(=O)CC23CC4CC(CC(C4)C2)C3)c(=O)n(C)c1=O	-8%[10 µM]	7.1µM*	4	?	6	36%[38.3 µM]
CCOC(=O)/C(=N\Nc1ccccc1)S(=O)(=O)c1ccccc1	-10%[10 µM]	-5%	7	-7%[46.1 µM]	?	19%[38.3 µM]
COC(=O)[C@@H]1C[C@@]2(O)[C@@H](O)[C@@H](O)[C@@H](O)C[C@H]2N1Cc1ccc(C(C)(C)C)cc1	-121%	/	/	/	/	-5%
CS(=O)(=O)N(Cc1ccccc1)c1ccc(C(=O)NCc2ccccc2)cc1	10%	-2%	2	-13%[46.1 µM]	?	26%[38.3 µM]
CN1CC(c2ccccc2)C2(SC(=S)N(Cc3ccco3)C2=O)C12C(=O)Nc1ccccc12 (stereo not drawn)	-2%	?	7	10µM*	-7	22%[38.3 µM]
O=S(=O)(c1ccccc1)N1CCC2(CCCN(Cc3ccccc3)C2)CC1	15%	/	/	/	/	27%
COCc1cc(=O)[nH]c(/N=C(\N)Nc2cccc(Cl)c2)n1	/	-4%	/	7%	/	5%
COc1ccc(C2SCCN2C(=S)Nc2cccc(C(F)(F)F)c2)cc1 (stereo not drawn)	15%[10 µM]	-16%	9	-23%[46.1 µM]	-82*	17%
Cc1ccccc1-n1c(=O)cc(N2CCc3ccccc32)[nH]c1=O	-28%[10 µM]	-14%	-1	-10%[46.1 µM]	-108*	23%[38.3 µM]
Cc1ccc(NC(=O)c2ccccc2O)cc1	-12%[10 µM]	?	-3	-6%[46.1 µM]	-100*	3%
O=C(CCSc1ccccc1)N1CCN(C(=O)c2ccco2)CC1	2%	6%	-4	-12%[46.1 µM]	-91*	21%[38.3 µM]
Oc1ccc(NCc2ccccc2OCc2ccc(Cl)cc2)cc1	/	/	25	/	/	/
CCCNC(=O)c1cc(-c2ccco2)on1	1.6µM*	7%	?	-7%[46.1 µM]	-26	7%
CC(=O)O[C@H]1CC[C@@]2(C)C(=CC[C@@H]3[C@@H]4CC[C@H](c5cc(C(F)(F)F)n(C(C)=O)n5)[C@]4(C)CC[C@@H]32)C1	-5%[10 µM]	/	/	/	/	20%
O=C(Nc1nnc(-c2ccccc2SCc2ccccc2)s1)Nc1ccccc1F	-20%	3%	?	-20%[46.1 µM]	?	-2%[38.3 µM]
Cc1nc2ccccn2c1C(=O)NN=C1CCCC1	13%[10 µM]	-1%	/	6%	/	5%
COCCN(CCOC)S(=O)(=O)c1ccc(C(=O)Nc2nc(-c3ccccc3)c(C(=O)c3ccccc3)s2)cc1	10%[10 µM]	11%	/	-34%	-14	-16%
Cc1ccc(C)c(CSCC(=O)NCc2cccs2)c1	3.5µM*	7%	/	-37%	/	0%
C=CCNC(=O)C1CC1(c1ccccc1)c1ccccc1 (stereo not drawn)	-9%[0.074 µM]	3%	/	6%	-20	1%
C/C(=N\N=C1\NC(=O)CC(C(=O)O)S1)c1cccs1 (stereo not drawn)	12%	6%	-1	-6%[46.1 µM]	-106*	-11%[38.3 µM]
O=c1cc(C(F)(F)F)[nH]c2c(C(F)(F)F)cccc12	/	20µM*	/	5%	16	10%
Cc1ccc2cc3cc(C(=O)N(CC(=O)NC4CCCC4)c4cccc(C)c4C)sc3nc2c1	3.2µM*	-3%	5	?	-106*	-1%[38.3 µM]
Cc1ccccc1S(=O)(=O)Cc1ccc(C(=O)N2CCN(c3cccc(C)c3C)CC2)o1	-40%[10 µM]	13µM*	4	?	8	14%
Cc1cc(N/N=C/c2c(O)ccc3ccccc23)nc(-c2ccccc2O)n1	27%[10 µM]	10µM*	/	-1%	5	0%
COC(=O)[C@@H]1CC[C@H](C)[C@@H](c2ccc(C)cc2)N1C(=O)c1ccc(/C=N\OC[C@@H]2O[C@H](c3ccccc3)C=C[C@@H]2Oc2ccc(OC)cc2)cc1	-28%[10 µM]	/	/	/	/	/
O=C(CC1Sc2ccc(C(F)(F)F)cc2NC1=O)Nc1ccc(Cl)c(C(F)(F)F)c1 (stereo not drawn)	/	/	7	/	/	/
